PubChem BioAssay
Inconclusive results are not listed. Active and inactive are the calls of the source.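 How the source made its calls, unless noted: active means GFP signal, as percent of the solvent control, above the screen mean plus 3 SD, about 149; inconclusive means no reading because the compound's own fluorescence upset strain identification; inactive means the rest.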

What was measured:
[1] = rapamycin-like changes in RPL19A-GFP expression – cell-based, S. cerevisiae, multiplex flow cytometry, primary screen (AID 1862; in the data active means percent of DMSO control GFP below about 86%;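 further: lower values mimic rapamycin by blocking the RPL19A rise seen in DMSO cells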); conditions: S. cerevisiae RPL19A-GFP strain, flow cytometry fluorescence, 3 h; at 10 µM; stronger effect = lower value
[2] = TOR pathway GLN3 branch reporter MEP2-GFP changes – S. cerevisiae, multiplex flow cytometry, primary screen (AID 1867;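 active means GFP response, as percent of the DMSO control, above the screen-wide mean plus 3 SD, about 139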;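 further: median GFP channel fluorescence of barcode-gated MEP2-GFP cells measured by flow cytometry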); conditions: S. cerevisiae MEP2-GFP strain, 3 h, at 10 µM, stronger effect = higher value, 100% means same as DMSO wells
[3] = TOR pathway RTG branch CIT2 reporter changes – S. cerevisiae, GFP fusion, multiplex flow cytometry, primary screen (AID 1870;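 active means percent response above a set limit, the screen-wide mean plus 3 SD, cut at about 130% in these data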;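 further: barcoded CIT2-GFP strain pooled with four other GFP strains with rapamycin as positive control; median GFP fluorescence per well over plate mean of DMSO wells so 100% = DMSO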); conditions: S. cerevisiae CIT2-GFP expression, 3 h, at 10 µM, stronger effect = higher value
[4] = TOR pathway LAP4-GFP level changes – S. cerevisiae, multiplex flow cytometry, primary screen (AID 1873); conditions: S. cerevisiae LAP4-GFP expression, 3 h, at 10 µM, stronger effect = higher value
[5] = yeast AGP1-GFP level changes, GLN3 branch – cell-based, multiplex flow cytometry, S. cerevisiae, primary screen (AID 1887;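 active means GFP signal above the screen-wide mean plus 3 SD, that is over about 124.5% of the solvent control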;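 further: AGP1-GFP fusion strain of S. cerevisiae within a five-strain barcoded multiplex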); conditions: 3 h, at 10 µM, stronger effect = higher value
[6] = reduced mouse 2C T cell binding to pMHC/ICAM-1 vesicles – MLPCN validation set, flow cytometry, LFA-1/ICAM-1 modulator project, pilot screen (AID 2523;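 active means response below a set limit, under 55% cells CD8-positive and vesicle-bound, and CD8 cells' 90th-percentile brightness under 279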;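 on vesicle binding response: mean PE anti-B7-1 fluorescence of CD8+ cells relative to row control; 100% = QL9-loaded vesicles with DMSO vehicle in the same plate row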); conditions: 2C mouse CD8+ T cells, at 7 µM, stronger effect = lower value; double positive events: measured here: CD8+/vesicle+ event percentage
[7] = target: Integrin beta-1 (Homo sapiens) + Integrin alpha-4 (Homo sapiens) (UniProt P13612+P05556); test: alpha4beta1 integrin LIBS antibody binding reduction – U937 cells, HUTS-21 mAb, flow cytometry, validation set, VLA-4 allosteric modulator project, pilot screen (AID 2674;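 active means inhibition above 50%, about 3 SD of the validation set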;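 further: antibody binding induced by the VLA-4 ligand LDV present at three times its Kd; 0% = LDV ligand with antibody and no compound and 100% = antibody without LDV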); conditions: HUTS-21 LIBS mAb binding, at 6.7 µM, stronger effect = higher value, binding induced by LDV ligand
Chain of Integrin beta-1 (Homo sapiens) + Integrin alpha-4 (Homo sapiens) (P05556 whole entry, looked up): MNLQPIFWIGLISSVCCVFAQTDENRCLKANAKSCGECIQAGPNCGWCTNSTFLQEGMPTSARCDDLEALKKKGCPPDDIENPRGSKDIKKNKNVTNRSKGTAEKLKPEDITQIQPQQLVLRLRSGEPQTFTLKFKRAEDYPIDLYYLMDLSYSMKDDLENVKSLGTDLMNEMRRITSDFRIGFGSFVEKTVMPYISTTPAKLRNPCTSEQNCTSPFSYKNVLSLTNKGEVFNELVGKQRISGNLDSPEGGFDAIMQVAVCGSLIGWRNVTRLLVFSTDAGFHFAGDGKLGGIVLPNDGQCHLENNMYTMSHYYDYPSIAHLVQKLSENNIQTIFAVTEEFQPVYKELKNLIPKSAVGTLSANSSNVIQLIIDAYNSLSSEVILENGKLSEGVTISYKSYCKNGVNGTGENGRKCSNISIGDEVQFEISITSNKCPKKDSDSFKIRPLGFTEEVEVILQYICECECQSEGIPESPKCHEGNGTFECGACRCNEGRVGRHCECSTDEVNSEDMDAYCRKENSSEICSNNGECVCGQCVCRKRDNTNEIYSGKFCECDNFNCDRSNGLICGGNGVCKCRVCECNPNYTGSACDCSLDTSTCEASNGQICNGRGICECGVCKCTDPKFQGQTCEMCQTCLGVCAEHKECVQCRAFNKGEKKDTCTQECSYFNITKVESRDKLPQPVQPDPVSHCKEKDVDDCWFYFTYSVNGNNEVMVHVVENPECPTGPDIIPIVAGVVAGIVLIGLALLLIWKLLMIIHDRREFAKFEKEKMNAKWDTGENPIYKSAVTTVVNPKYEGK
Chain of Integrin beta-1 (Homo sapiens) + Integrin alpha-4 (Homo sapiens) (P13612 whole entry, looked up): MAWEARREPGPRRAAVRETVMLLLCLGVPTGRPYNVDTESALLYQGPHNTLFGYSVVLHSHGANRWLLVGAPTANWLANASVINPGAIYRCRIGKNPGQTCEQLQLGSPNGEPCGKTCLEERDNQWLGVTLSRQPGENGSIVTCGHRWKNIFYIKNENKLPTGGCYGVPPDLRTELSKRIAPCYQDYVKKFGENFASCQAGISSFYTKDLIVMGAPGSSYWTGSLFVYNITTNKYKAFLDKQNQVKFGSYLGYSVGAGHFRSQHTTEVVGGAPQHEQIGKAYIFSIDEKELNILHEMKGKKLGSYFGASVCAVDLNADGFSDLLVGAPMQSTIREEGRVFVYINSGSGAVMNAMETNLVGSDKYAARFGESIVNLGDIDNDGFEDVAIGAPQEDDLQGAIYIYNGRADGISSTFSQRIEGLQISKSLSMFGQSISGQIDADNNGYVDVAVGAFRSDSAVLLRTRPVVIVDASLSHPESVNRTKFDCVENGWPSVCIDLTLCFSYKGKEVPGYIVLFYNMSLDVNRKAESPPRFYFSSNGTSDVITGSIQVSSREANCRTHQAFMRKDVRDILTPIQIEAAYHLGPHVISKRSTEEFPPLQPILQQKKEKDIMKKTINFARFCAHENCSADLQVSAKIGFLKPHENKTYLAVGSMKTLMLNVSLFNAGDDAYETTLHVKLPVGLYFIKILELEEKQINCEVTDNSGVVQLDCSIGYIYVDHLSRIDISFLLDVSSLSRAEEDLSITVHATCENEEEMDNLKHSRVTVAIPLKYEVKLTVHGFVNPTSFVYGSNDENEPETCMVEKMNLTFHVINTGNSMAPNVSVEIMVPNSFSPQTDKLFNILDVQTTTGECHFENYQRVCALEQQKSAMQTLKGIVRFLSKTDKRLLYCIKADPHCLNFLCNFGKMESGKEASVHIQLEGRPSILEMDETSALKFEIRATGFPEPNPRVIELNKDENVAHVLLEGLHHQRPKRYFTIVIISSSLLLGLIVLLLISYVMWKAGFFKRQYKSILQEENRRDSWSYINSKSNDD

[8] = calorie-restriction mimetic ROS inhibitors, yeast – validation compound set, pilot screen (AID 2706;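 active means superoxide response below 65% of plate, a cut near 3 SD across the whole screen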;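 further: yeast exposed to compound for one week at 30 degrees C before staining; 100% = mean of all compound wells on the same plate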); conditions: S. cerevisiae aging, superoxide DHE fluorescence; at 10 µM; stronger effect = lower value
[9] = target: Beta-adrenergic receptor kinase 1 (Homo sapiens) (UniProt P25098); test: GRK2 binders displacing RNA aptamer, biochemical, validation, human GRK2, bead flow cytometry (AID 488806;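 active means aptamer binding inhibition above 30%, about 3 SD of noise from non-fluorescent compounds; inactive means inhibition at or below 30%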); conditions: bead-bound GRK2, FAM-aptamer displacement, at 10 µM, stronger effect = higher value
Chain of Beta-adrenergic receptor kinase 1 (Homo sapiens) (P25098 whole entry, looked up): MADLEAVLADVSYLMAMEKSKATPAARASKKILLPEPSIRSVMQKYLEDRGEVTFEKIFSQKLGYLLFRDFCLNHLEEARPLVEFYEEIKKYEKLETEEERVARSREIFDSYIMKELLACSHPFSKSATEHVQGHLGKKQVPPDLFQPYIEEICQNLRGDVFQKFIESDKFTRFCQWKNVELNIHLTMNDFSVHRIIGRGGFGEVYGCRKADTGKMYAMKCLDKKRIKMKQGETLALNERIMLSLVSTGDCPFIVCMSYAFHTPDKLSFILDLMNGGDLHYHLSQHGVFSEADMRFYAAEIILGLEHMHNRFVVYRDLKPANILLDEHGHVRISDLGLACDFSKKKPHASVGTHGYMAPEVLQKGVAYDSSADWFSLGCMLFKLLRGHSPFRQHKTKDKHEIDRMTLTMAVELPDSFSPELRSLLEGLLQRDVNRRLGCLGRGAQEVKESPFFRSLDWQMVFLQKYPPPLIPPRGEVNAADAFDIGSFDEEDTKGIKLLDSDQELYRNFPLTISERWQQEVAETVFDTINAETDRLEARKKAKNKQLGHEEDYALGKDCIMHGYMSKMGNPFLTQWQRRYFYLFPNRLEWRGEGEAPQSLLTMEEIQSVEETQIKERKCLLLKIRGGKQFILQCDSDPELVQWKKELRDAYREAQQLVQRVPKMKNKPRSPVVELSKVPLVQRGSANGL

[10] = target: Beta-2 adrenergic receptor (Homo sapiens) (UniProt P07550); test: agonist-induced loss of surface beta2AR – cell-based, FAP fluorogen, flow cytometry, validation set, pilot screen (AID 504459;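 active means percent response above 42, roughly 3 SD of non-fluorescent test compounds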;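 further: agonist-driven loss of surface beta2AR via internalization measured by FAP dye flow cytometry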); conditions: Am2.2-beta2AR cells, at 10 µM, stronger effect = higher value
Chain of Beta-2 adrenergic receptor (Homo sapiens) (P07550 whole entry, looked up): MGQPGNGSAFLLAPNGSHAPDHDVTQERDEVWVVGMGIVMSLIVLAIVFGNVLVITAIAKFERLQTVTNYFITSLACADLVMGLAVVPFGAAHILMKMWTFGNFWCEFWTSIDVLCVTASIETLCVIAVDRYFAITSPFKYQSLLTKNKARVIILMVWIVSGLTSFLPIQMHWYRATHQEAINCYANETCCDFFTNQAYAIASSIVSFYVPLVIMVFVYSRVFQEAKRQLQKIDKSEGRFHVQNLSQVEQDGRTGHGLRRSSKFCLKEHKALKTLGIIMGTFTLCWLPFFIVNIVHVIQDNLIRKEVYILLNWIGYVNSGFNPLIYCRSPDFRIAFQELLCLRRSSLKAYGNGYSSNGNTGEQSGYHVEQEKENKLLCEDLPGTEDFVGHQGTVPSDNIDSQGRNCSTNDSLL

[11] = target: AP-2 complex subunit beta (Homo sapiens) (UniProt P63010); test: beta-arrestin/AP2 interaction blockers – biochemical, validation set, GST-AP2 beads, flow cytometry, pilot screen (AID 504541;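 active means inhibition above 54%, about 3 SD of non-fluorescent compounds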;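 further: AP2 carries R879A mutation and is captured from E. coli lysate; bead-bound FITC arrestin peptide fluorescence measuring arrestin peptide binding to AP2; 0% = DMSO wells and 100% = excess unlabeled arrestin peptide control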); conditions: FITC arrestin peptide, at 10 µM, stronger effect = higher value, AP2 beta2 appendage fragment, R879A mutant
Chain of AP-2 complex subunit beta (Homo sapiens) (P63010 whole entry, looked up, the tested form may be a part, one chain of several): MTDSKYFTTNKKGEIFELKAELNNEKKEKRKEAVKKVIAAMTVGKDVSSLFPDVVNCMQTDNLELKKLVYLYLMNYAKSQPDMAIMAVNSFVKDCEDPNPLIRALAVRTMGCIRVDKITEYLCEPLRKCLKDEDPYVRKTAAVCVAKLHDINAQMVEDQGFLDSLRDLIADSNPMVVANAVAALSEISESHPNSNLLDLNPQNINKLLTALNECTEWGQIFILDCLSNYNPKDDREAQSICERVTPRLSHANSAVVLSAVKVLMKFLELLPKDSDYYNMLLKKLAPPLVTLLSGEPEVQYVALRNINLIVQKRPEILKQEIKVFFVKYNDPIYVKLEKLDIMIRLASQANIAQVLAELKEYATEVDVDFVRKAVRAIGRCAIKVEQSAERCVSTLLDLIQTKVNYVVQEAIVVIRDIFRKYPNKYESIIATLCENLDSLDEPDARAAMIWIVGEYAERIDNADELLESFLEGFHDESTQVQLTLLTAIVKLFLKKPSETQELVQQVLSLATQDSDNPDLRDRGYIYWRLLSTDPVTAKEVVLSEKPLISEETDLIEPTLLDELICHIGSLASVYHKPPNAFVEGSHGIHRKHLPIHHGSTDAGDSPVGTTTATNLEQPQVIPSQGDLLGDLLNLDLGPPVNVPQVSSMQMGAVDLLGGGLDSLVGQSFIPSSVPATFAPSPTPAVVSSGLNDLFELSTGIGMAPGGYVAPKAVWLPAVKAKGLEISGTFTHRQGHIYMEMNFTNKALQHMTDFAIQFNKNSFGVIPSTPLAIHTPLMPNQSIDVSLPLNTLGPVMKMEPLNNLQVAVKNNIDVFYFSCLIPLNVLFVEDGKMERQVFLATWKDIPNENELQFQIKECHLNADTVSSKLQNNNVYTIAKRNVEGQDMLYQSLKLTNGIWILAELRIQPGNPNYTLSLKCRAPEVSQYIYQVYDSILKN

[12] = cytosolic pH regulators acting via V-ATPase – S. cerevisiae, pHLuorin, HTS validation (AID 504600; in the data active means response above about 15%;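 further: plate controls were DMSO for no effect and reference compound for full effect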); conditions: V-ATPase proton transport, at 10 µM, stronger effect = higher value
[13] = test system: anti-desmoglein-3 scFv antibody binding to human DSG3; test: blockers of pathogenic pemphigus antibody–desmoglein-3 binding – biochemical, validation compound set, bead-based, flow cytometry, pilot screen (AID 588368;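 active means binding below the plate cutoff, the plate median minus 3 SD, with a reading above zero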;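 further: signal is the median channel fluorescence of bead-bound GFP antibody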); conditions: Protein G beads, DSG3-Fc, scFv-GFP binding, at 10 µM, stronger effect = lower value
[14] = Nile Red efflux blockade in pump-expressing yeast – validation compound set, multiplex, phenotypic, pilot screen (AID 588506;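 active means efflux inhibition above 0.42, the validation set average plus 4 SD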;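 further: Nile Red retained in cells so higher fluorescence means more efflux inhibition; 0 = negative control wells and 1 = enniatin B 25 µM full block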); conditions: S. cerevisiae pump-expressing triplex, Nile Red efflux flow cytometry; at 10 µM; stronger effect = higher value; the pumps come from Candida albicans
[15] = target: ATP-binding cassette sub-family B member 6 (Homo sapiens) (UniProt Q9NP58); test: blockers of ABCB6-driven porphyrin uptake – K562-ABCB6 cells, flow cytometry, validation set, pilot screen (AID 588550;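 active means inhibition above the screen-wide mean plus 3 SD, about 51%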;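 further: 0% = DMSO wells and 100% = benzethonium chloride 70 µM positive control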); conditions: K562-ABCB6 porphyrin accumulation, 1 h, at 10 µM, stronger effect = higher value
Chain of ATP-binding cassette sub-family B member 6 (Homo sapiens) (Q9NP58 whole entry, looked up): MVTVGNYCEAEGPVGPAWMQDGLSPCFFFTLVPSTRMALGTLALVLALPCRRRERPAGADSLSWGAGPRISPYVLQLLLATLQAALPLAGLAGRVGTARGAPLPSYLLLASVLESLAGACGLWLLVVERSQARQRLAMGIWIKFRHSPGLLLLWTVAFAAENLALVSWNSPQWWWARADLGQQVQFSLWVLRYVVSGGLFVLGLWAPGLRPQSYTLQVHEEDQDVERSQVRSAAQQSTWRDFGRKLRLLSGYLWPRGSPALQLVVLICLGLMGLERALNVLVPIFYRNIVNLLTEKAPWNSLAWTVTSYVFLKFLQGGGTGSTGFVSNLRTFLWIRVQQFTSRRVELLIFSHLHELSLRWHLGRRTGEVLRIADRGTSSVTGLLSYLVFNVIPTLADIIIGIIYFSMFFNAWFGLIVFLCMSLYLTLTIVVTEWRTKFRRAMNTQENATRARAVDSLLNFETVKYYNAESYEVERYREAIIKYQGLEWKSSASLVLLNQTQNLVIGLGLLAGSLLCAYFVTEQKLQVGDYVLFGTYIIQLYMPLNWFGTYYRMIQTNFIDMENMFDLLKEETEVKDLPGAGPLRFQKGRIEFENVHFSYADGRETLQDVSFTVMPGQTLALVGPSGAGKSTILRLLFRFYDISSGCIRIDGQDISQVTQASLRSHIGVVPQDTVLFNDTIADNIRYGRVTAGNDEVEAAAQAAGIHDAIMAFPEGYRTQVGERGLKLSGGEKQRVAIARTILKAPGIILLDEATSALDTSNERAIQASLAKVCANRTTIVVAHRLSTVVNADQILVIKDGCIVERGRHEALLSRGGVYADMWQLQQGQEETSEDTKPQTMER

[16] = AML differentiation inducers, ER-HoxA9 marrow cells – cell-based, GFP/MAC1 double positive, flow cytometry, validation set, primary screen (AID 588685;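 active means differentiation response of at least 50%, scaled between solvent and reference control, from cells with both markers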;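 further: compound exposure lasts four days before antibody staining and flow analysis; 0% = DMSO wells and 100% = 5 µM fulvestrant positive control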); conditions: stronger effect = higher value, normalized: vehicle 0, fulvestrant 100

Cc1ccc(C(=O)COC(=O)c2cnccn2)cc1[N+](=O)[O-]
58.1%: double positive events [6]
inactive: percent of DMSO control GFP [1] 99.1% | GFP response vs DMSO [2] 99.6% | percent response of DMSO control [3] 110% | GFP response vs DMSO [4] 82% | GFP response, % of DMSO [5] 82.5% | vesicle binding response [6] 226% | inhibition [7] -18.2% | superoxide response (% of plate) [8] 97.6% | aptamer binding inhibition [9] 4% | response [10] -3.42% | inhibition [11] -6.78% | response [12] -1.08% | binding (% of control) [13] 103% | efflux inhibition (fraction of control) [14] 0.01 | inhibition [15] 12% | differentiation response [16] -21.6%

COc1ccc(-c2cc(=O)oc3cc(OC(C)C(=O)O)ccc23)cc1 (stereo not given)
inactive: percent of DMSO control GFP [1] 107% | GFP response vs DMSO [2] 94.7% | percent response of DMSO control [3] 93.8% | GFP response vs DMSO [4] 104% | GFP response, % of DMSO [5] 107% | vesicle binding response [6] 124% | inhibition [7] 11.7% | superoxide response (% of plate) [8] 115% | aptamer binding inhibition [9] 3% | response [10] -24.8% | inhibition [11] 6.04% | response [12] 1.91% | binding (% of control) [13] 108% | efflux inhibition (fraction of control) [14] 0 | inhibition [15] 3% | differentiation response [16] 19.6%
63.4%: double positive events [6]

COc1ccc2c(c1OC)C(=O)OC2C1c2c(cc3c(c2OC)OCO3)CCN1C (stereo not given)
60.2%: double positive events [6]
inactive: percent of DMSO control GFP [1] 97.8% | GFP response vs DMSO [2] 100% | percent response of DMSO control [3] 104% | GFP response vs DMSO [4] 91.4% | GFP response, % of DMSO [5] 95.7% | vesicle binding response [6] 230% | inhibition [7] 11% | superoxide response (% of plate) [8] 92.5% | aptamer binding inhibition [9] 5% | response [10] -9.24% | inhibition [11] -5.89% | response [12] -1.48% | binding (% of control) [13] 96.4% | efflux inhibition (fraction of control) [14] -0.29 | inhibition [15] -1% | differentiation response [16] -2.69%

CCC1CCc2c(sc(NC(=O)c3cccnc3)c2C(N)=O)C1 (stereo not given)
64.4%: double positive events [6]
inactive: percent of DMSO control GFP [1] 97.6% | GFP response vs DMSO [2] 102% | percent response of DMSO control [3] 96.4% | GFP response vs DMSO [4] 108% | GFP response, % of DMSO [5] 107% | vesicle binding response [6] 252% | inhibition [7] -38.6% | superoxide response (% of plate) [8] 99.6% | aptamer binding inhibition [9] 7% | response [10] -24.4% | inhibition [11] 5.47% | response [12] -30.9% | binding (% of control) [13] 98.3% | efflux inhibition (fraction of control) [14] -0.09 | inhibition [15] 14% | differentiation response [16] 38.4%

CC1(c2ccccc2)CC(C)(C)N2C(=O)C(=O)c3cccc1c32 (stereo not given)
inactive: percent of DMSO control GFP [1] 108% | GFP response vs DMSO [2] 97.4% | percent response of DMSO control [3] 99.6% | GFP response vs DMSO [4] 81.1% | GFP response, % of DMSO [5] 95.7% | vesicle binding response [6] 148% | inhibition [7] -7.25% | superoxide response (% of plate) [8] 109% | aptamer binding inhibition [9] 4% | response [10] 20.4% | inhibition [11] 0.89% | response [12] 3.44% | binding (% of control) [13] 98.7% | efflux inhibition (fraction of control) [14] 0.15 | inhibition [15] 5% | differentiation response [16] 0.8%
60.1%: double positive events [6]
